Test results taken from ChEMBL document CHEMBL3433997, “St. Jude Leishmania screening dataset” (2016).

Molecular target: Glucose transporter (Leishmania mexicana) (UniProt O61059)
Assay: ST_JUDE_LEISH: Cytotoxicity at 2uM final concentration against transgenic Leishmania Mexicana promastigotes LmGT2 that are glucose transport deficient and complemented with the L. Mexicana glucose transporter 2. Activity is measured by DNA content using SYBR green in vitro
Assay type: functional

SMILES | inhibition [%]
CCOC(=O)C(=CNc1ccc(Cc2cnc(N)nc2N)cc1CC)C(=O)OCC | -3.12
CN1CCN(CCCNCc2ccccc2-c2cccc(CNCc3ccc4c(c3)OCO4)c2)CC1 | 2.45
Cc1cc2ncn(-c3ccnc(N4CCN(CCCN5CCCC5)CC4)n3)c2cc1C | 2.01
COc1cccc(C(=O)Nc2sc3c(c2C(N)=O)CCCC3)c1OC | 12.7
O=C(/C=C/c1ccc(Cl)c(Cl)c1)NCCCCCN1CC[C@H](NC(=O)c2ccc3c(c2)OCO3)C1 | 3.74
O=C(Cc1cccc(O)c1)Nc1ccc(-c2cccc(-c3nc4cc(C(F)(F)F)ccc4[nH]3)c2)cc1 | 0.62
COc1cc2nc(Nc3ccc(N4CCOCC4)cc3)nc(N)c2cc1OC | -0.6
O=S(=O)(Nc1ccc(CCN2CCC(N3CCCCC3)CC2)cc1)c1ccc2ccccc2c1 | 4.79
N#Cc1ccc(-c2ccc(C(=O)NCCCCN3CCC(n4cnc5ccccc54)CC3)cc2)cc1 | 5.28
OCCCCCCNc1ccnc2[nH]c3ccc(I)cc3c12 | 3.14
COc1ccc(-c2nc3ccc(C)nc3nc2-c2ccc(OC)cc2)cc1 | 3.89
CCN(CC)CCCN(CCCN(CC)CC)c1cc(C)nc(Nc2ccc3cc(Br)ccc3c2)n1 | 3.03
O=c1ccc(CNc2nc(NCCc3ccccc3)nc3ccc(Cl)cc23)c[nH]1 | 0.86
O=C(NCCCCCCNCc1ccc(-c2ccccc2)cc1)Nc1ccc(Cl)c(Cl)c1 | 2.28
Cc1cccc(/C=C/C(=O)NC2CCC(N3CCC(c4ccccc4C)CC3)CC2)c1 (centres undefined) | -0.99
N#Cc1ccc2c(c1)CCN(CCC1CCC(NC(=O)c3ccc(-c4ccccc4)s3)CC1)CC2 (centres undefined) | 2.43
Cc1cccc(C(=O)Nc2ccnc(N3CCC(N(C)Cc4cccc(C#N)c4)CC3)c2)c1 | 4.5
O=C(Nc1cccc(C(F)(F)F)c1)c1ccc(S(=O)(=O)NCC2CCCN(CC3CCCCC3)C2)cc1 (centres undefined) | -0.91
COc1cccc(-c2ccc3c(-c4cccc(S(C)(=O)=O)c4)cnc(N)c3c2)c1 | 2.21
CCN(CC)CCNc1nccc(N(C)c2ccc(NC(=O)Nc3cc(C(F)(F)F)ccc3F)cc2)n1 | 0.26

SMILES | inhibition [%]
COc1ccc(CNc2ccc3nc(N)nc(N)c3c2)cc1 | -1.87
CC1(C)N=C(N)N=C(N)N1OCc1cc2ccccc2cc1CON1C(N)=NC(N)=NC1(C)C | 0.5
COc1ccccc1Oc1c(N(C)S(=O)(=O)c2ccc(C(C)C)cc2)nc(C(F)(F)F)nc1N(C)S(=O)(=O)c1ccc(C(C)C)cc1 | 1
CS(=O)(=O)CCN(CCS(C)(=O)=O)Cc1ccc(-c2ccc3ncnc(Nc4ccc(OCc5cccc(F)c5)c(Cl)c4)c3c2)o1 | 2.35
COc1nc2c(CCN3CCC(NCc4ccc5c(c4)NCCO5)CC3)c(Cl)cnc2cc1F | 2.35
COc1ccc2nccc([C@@H](O)CN3CCC(NCCOc4cccc(F)c4F)CC3)c2c1 | -0.41
COc1ccc(-c2ccc(NC(=O)c3ccc(Cl)cc3)cc2)cc1CN1CCNCC1 | 2
CCn1cc(C=C2Oc3c(ccc(O)c3CN3CCCCC3)C2=O)c2ccccc21 | 3.27
COc1ccc(OC)c(C=NNc2nc3ccccc3[nH]2)c1 | 3.34
Cc1cccc2nc(-c3cccc(-c4cccc(CNCc5cnn(-c6ccccc6)n5)c4)c3)[nH]c12 | 2.51
CCCc1ccc(S(=O)(=O)NC2CCN(c3ccnc(Nc4ccc(OC)cc4)n3)C2)cc1 (centres undefined) | 9.64
CCCC(C)C(=O)N1CCOC(COCc2cccc(C(F)(F)F)c2)(c2ccc(Cl)cc2)C1 (centres undefined) | -1.52
CCN1CCN(c2cc(C)c3cc(NC(=O)c4ccc(C(C)(C)C)cc4)ccc3n2)CC1 | 1.59
NCc1cccc(-c2ccccc2CNC2CCN(Cc3ccccc3)CC2)c1 | 6.92
CCN1CCN(c2cc(C)c3cc(NC(=O)c4ccc(OC)c(OC)c4)ccc3n2)CC1 | 0.24
CCC[C@@H]([C@@H](Cc1ccc(C)s1)C(=O)N[C@@H](CNC(C)=O)C(=O)Nc1nccs1)N(O)C=O | 8.72
COc1ccc(NC(=O)NC2CCN(CCCCCNC(=O)/C=C/c3ccc(Cl)c(Cl)c3)CC2)cc1 | -2.52
COc1cc2nc(N3CCN(c4nc(N)c5cc(OC)c(OC)cc5n4)CC3)nc(N)c2cc1OC | 4.05
O=C(Nc1cccc([N+](=O)[O-])c1)Nc1ccc(Cl)c(C(F)(F)F)c1 | 0.73
